According to PubChem BioAssay (NCI):
Compounds without any hit were thinned out: in the full panel of roughly 83,000, 20% have a hit.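 Single-dose data. Exposure time 48 hours. Values below 10 considered active.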 Unmarked numbers belong to inactive results. Active and inactive are the calls of the source.

system: NCI-H522 lung; experiment: NCI-60 one-dose screen, 48 h (100 = growth as untreated, 0 = no growth, -100 = all killed); settings: 10 µM unless noted
Method: Growth inhibition of the NCI-H522 human Non-Small Cell Lung tumor cell line is measured as a screen for anti-cancer activity. Cells are grown in 96 well plates and exposed to the test compound for 48 hours. Compounds are tested at a single concentration, which is 10^-5 M for most compounds. The reported endpoint is percent growth (GI% or GIPRCNT), where numbers from 0 - 100% represent growth inhibition, and numbers from -100% - 0 represent cell death. For example, a value of 40 represents 60% growth inhibition. A value of 0 means no net growth occurred over the course of the experiment. A value of -40 indicates 40% of cells at the beginning of the experiment died by the end of the experiment. A value of -100 means all cells are dead at the end of the experiment.
NCI-60 Human Tumor Cell Lines Screen was performed using the standard one-dose NCI protocol, which is described in more detail at https://dtp.cancer.gov/discovery_development/nci-60/default.htm.
Compounds with GIPRCNT values below 10 were considered active. Activity score was based on GIPRCNT using the following formula: […]
Score is 0 for GIPRCNT values of 100 or above, 50 for GIPRCNT values of 0, and 100 for GIPRCNT values of -100.

**Q.** For `COc1cc2oc(-c3cccc(NC(=O)[C@@H](N)C(C)C)c3)cc(=O)c2c(OC)c1OC`, which growth is on record?
**A.** 92.7%

**Q.** For `O=C(CSc1nnc(-c2ccc(Cl)cc2)n1-c1ccccc1)Nc1ccccc1Cl`, which growth is on record?
**A.** 76.2%

**Q.** With `CN1CCN(Cc2ccc(NC(=O)c3cncc(C#Cc4cnc5ccc(N6CCOCC6)nn45)c3)cc2C(F)(F)F)CC1` as the compound, how does the growth read?
**A.** -79.2% (active)

**Q.** `Cc1csc(/N=C(N)/N=C(\N)c2cccnc2)n1` was tested. Which growth did it give?
**A.** 54.4%

**Q.** Which growth does the source give for `CCCc1[nH]c(-c2cc(N)ccc2Cl)c2c1C(=O)CCCC2` here?
**A.** 90.9%

**Q.** How did the growth turn out when `COc1ccc(OC)c(NC(=O)CCCCCCNC(=O)C(O)(O)C(F)(F)F)c1` was run?
**A.** -0.794% (active)

**Q.** With `O=C(/C=C/c1cccc(F)c1)c1cccc(OCCCOc2cccc(C(=O)/C=C/c3cccc(F)c3)c2)c1` as the compound, how does the growth read?
**A.** 83.2%

**Q.** `Cc1nc(/N=C(N)/N=C(\N)c2cccc(Br)c2)sc1C` was tested. Which growth did it give?
**A.** 45.7%

**Q.** For `Clc1ccc2[nH]cc(-c3nn4cc(-c5ccncc5)nc4s3)c2c1`, which growth is on record?
**A.** 36.4%

**Q.** How did the growth turn out when `CC1=C(C)C(=O)C(Nc2ccc(C)c(C)c2)=C(Br)C1=O` was run?
**A.** 97.2%

**Q.** How did the growth turn out when `O=C1C(SCc2ccccc2)=C(Cl)CN1c1ccc(Cl)cc1` was run?
**A.** -59.6% (active)

**Q.** How did the growth turn out when `CC(C)(C)Nc1nc2c(OCCc3ccccc3)cccn2c1-c1ccc([N+](=O)[O-])cc1` was run?
**A.** 41.4%

**Q.** With `O=C(N/N=C\c1ccc([N+](=O)[O-])cc1)c1ccc2nc(-c3ccc(Br)cc3)[nH]c2c1` as the compound, how does the growth read?
**A.** 5.47% (active)

**Q.** How did the growth turn out when `CN1CCN(c2ccc(Nc3nc(NCCCNS(=O)(=O)c4cccc5ccccc45)c4sccc4n3)cc2)CC1` was run?
**A.** -81.1% (active)

**Q.** `CCCc1cc2cc(-n3nc(CC)c4c3CC(C)(C)CC4=O)cc(NC3CCC(O)CC3)c2c(=O)[nH]1` (stereo not given) was tested. Which growth did it give?
**A.** 17.7%

**Q.** `Cc1ccc(Nc2nc(SC(C)C)nc(-c3ccccc3)c2C#N)cc1` was tested. Which growth did it give?
**A.** 83.7%

**Q.** `COC(=O)CNC(=O)c1cccc(-c2cc(=O)c3c(OC)c(OC)c(OC)cc3o2)c1` was tested. Which growth did it give?
**A.** 99.6%

**Q.** For `N#C/C(=N\Nc1ccc(F)cc1)C(=O)Nc1cc(-c2ccccc2)nn1-c1ccccc1`, which growth is on record?
**A.** 6.57% (active)

**Q.** With `CN1CCN(c2ccc(Nc3nc(NCCNS(=O)(=O)c4ccc5ccccc5c4)c4sccc4n3)cc2)CC1` as the compound, how does the growth read?
**A.** 87.4%

**Q.** `O=C(N/N=C\c1ccc(F)cc1)c1ccc2nc(-c3ccc(Br)cc3)[nH]c2c1` was tested. Which growth did it give?
**A.** 81%

**Q.** With `Cn1cc(-c2nc(N)nnc2-c2c[nH]c3ccc(Br)cc23)c2cc(F)ccc21` as the compound, how does the growth read?
**A.** 89.1%

**Q.** How did the growth turn out when `O=C(Nc1cc(C(F)(F)F)cc(C(F)(F)F)c1)Nc1ccc2oc(=O)ccc2c1` was run?
**A.** -13.5% (active)

**Q.** `CCN(CC)c1ccc(/C=N/NC(=O)c2ccc(NS(C)(=O)=O)cc2)cc1` was tested. Which growth did it give?
**A.** 21.8%

**Q.** For `CN(C)S(=O)(=O)c1ccc(-c2nc(C(Cl)Cl)nc3cc(-c4ccccc4)nn23)cc1`, which growth is on record?
**A.** 89.6%

**Q.** With `O=C(CSc1nc2ccccc2c(=O)n1-c1ccc(S(=O)(=O)Nc2ccc(Cl)nn2)cc1)Nc1ccc(S(=O)(=O)Nc2ccc(Cl)nn2)cc1` as the compound, how does the growth read?
**A.** 101%

**Q.** `COc1cccc(N2CCN(C3=C(Cl)C(=O)c4ncccc4C3=O)CC2)c1` was tested. Which growth did it give?
**A.** 42.6%

**Q.** With `CCc1cc2c(cc1Cl)nc1c(=O)[nH]c(=O)nc-1n2CCOCC(C)(C)C` as the compound, how does the growth read?
**A.** 70.5%

**Q.** For `CC1(C)CC[C@]2(C(=O)NCCCCCCN(CCCN)CCCN)CC[C@]3(C)C(=CC[C@@H]4[C@@]5(C)CC[C@H](O)C(C)(C)[C@@H]5CC[C@]43C)[C@@H]2C1`, which growth is on record?
**A.** 101%

**Q.** Which growth does the source give for `C/C(=C(/C)C1CC1CCNC1CCC(NC(=O)OC(C)(C)C)CC1)c1ccccc1` (stereo not given) here?
**A.** 68.6%

**Q.** For `C#CCN(C)CCCOc1ccc(NC(=O)CCCCCCC(=O)NO)cc1Cl`, which growth is on record?
**A.** 12.8%

**Q.** How did the growth turn out when `CCN(CC)S(=O)(=O)c1ccc(-c2nc(C(Cl)Cl)nc3cc(C)nn23)cc1` was run?
**A.** 56%

**Q.** `Cc1ccc(C(=O)Nc2ccc(CNCCN3CCNCC3)c(C(F)(F)F)c2)cc1C#Cc1cnc2cccnn12` was tested. Which growth did it give?
**A.** -33.9% (active)

**Q.** With `Cc1ccc2c(n1)C(=O)C(Cl)=C(Nc1ccccc1C(=O)OC(C)(C)C)C2=O` as the compound, how does the growth read?
**A.** -33.8% (active)

**Q.** Which growth does the source give for `Cc1[nH]c(C(=O)Nc2ccc(C(=O)NCC3CCNCC3)cc2OC(C)C)c(Cl)c1Cl` here?
**A.** 90.7%

**Q.** `Cn1c(SCC(=O)c2ccc(Br)cc2)nc2ccccc2c1=O` was tested. Which growth did it give?
**A.** 86.4%

**Q.** `O=C(/C=C/c1ccccc1Cl)Nc1ncc(Cc2cc(Cl)ccc2Cl)s1` was tested. Which growth did it give?
**A.** 12.3%

**Q.** `CCCC/C(=C\c1ccc(O)c(O)c1)C(=O)NC(Cc1ccccc1)C(=O)C(=O)NCCc1ccc(OC)cc1` (stereo not given) was tested. Which growth did it give?
**A.** 87.7%

**Q.** For `Oc1ccc(-c2nc3ccc(/C(=N\N=C\c4ccc(Cl)cc4)c4ccccc4)cc3[nH]2)cc1`, which growth is on record?
**A.** 74.6%

**Q.** Which growth does the source give for `O=C1[C@@H]2Cc3c([nH]c4ccccc34)[C@H](c3ccc(Br)cc3)N2C(=O)CN1C1CCN(Cc2c(Cl)cccc2Cl)CC1` here?
**A.** 91.7%

**Q.** Which growth does the source give for `CCCCCCN1C=C/C(=C\C(=O)n2ccc3ccccc32)c2ccccc21` here?
**A.** 57.7%
